Source: PubChem BioAssay (EPA / NIEHS)
Active and inactive are the calls of the source. The calls were made as follows: active = hit-call score of the fitted dose curve at least 0.9, where 1 is the maximum; inactive = score below 0.9.

Experiments:
[1] = BSK_3C_SRB: Viability Assessment in the BioMAP Diversity Plus: 3C Assay (AID 2283023); conditions: primary human endothelial cells (HUVEC);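 also: fitted both ways against DMSO so a hit may be signal rise or drop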
Outline: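 Absorbance at 560 nm of sulforhodamine B-stained (0.1%) total protein served as a cytotoxicity readout in human umbilical vein endothelial cells, 24 h after chemical treatment. Signal was fitted bidirectionally relative to DMSO.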

[2] = read-out: Matrix Metallopeptidase 1 (MMP1), MMP1 (gene 4312); experiment: BSK_BE3C_MMP1: BioMAP Diversity Plus: BE3C Assay for Matrix Metallopeptidase 1 (MMP1) Biomarker Activity (AID 2283024); conditions: primary human bronchial epithelial cells; actives raise or lower the signal
Outline: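 MMP1 signal, measured by ELISA after a 24 h chemical exposure of human primary bronchial epithelial cells, is analysed with bidirectional fitting using DMSO as negative control.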

[3] = BSK_3C_Vis: BioMAP Diversity Plus: 3C Assay for Morphology Visualization (AID 2283025); conditions: primary human endothelial cells (HUVEC);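 also: fitted both ways so gain or loss versus DMSO counts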
Outline: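 Morphology read by light microscopy serves as a background control for the multiplexed 3C assay in human umbilical vein endothelial cells, taken 24 h after dosing, with DMSO as the negative control and bidirectional curve fitting.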

[4] = read-out: Pselectin, SELP (gene 6403); experiment: BSK_4H_Pselectin: BioMAP Diversity Plus: 4H Assay for Pselectin Biomarker Activity (AID 2283026); conditions: primary human endothelial cells (HUVEC); actives raise or lower the signal
Outline: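 Endothelial primary cells (human umbilical vein) are dosed, incubated 24 h, and assayed for surface P-selectin by ELISA; responses in either direction are fitted relative to the DMSO negative control.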

[5] = BSK_4H_SRB: Viability Assessment in the BioMAP Diversity Plus: 4H Assay (AID 2283027); conditions: primary human endothelial cells (HUVEC);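 also: cells exposed to compound for 24 h before staining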
Outline: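 Cytotoxicity read-out in primary human endothelial cells: after 24 h compound exposure, cells were TCA-fixed (10%), stained with 0.1% SRB and absorbance taken at 560 nm. Values fitted in both directions relative to DMSO.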

[6] = BSK_BE3C_SRB: Viability Assessment in the BioMAP Diversity Plus: BE3C Assay (AID 2283028); conditions: primary human bronchial epithelial cells
Outline: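 Cells (human bronchial epithelial, primary) are treated with chemicals, and after 24 h the parallel cultures are fixed in 10% TCA. These are then stained with 0.1% SRB and read at 560 nm. Gain or loss of signal is fitted relative to DMSO.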

[7] = read-out: Thrombomodulin, THBD (gene 7056); experiment: BSK_3C_Thrombomodulin: BioMAP Diversity Plus: 3C Assay for Thrombomodulin Biomarker Activity (AID 2283029); conditions: primary human endothelial cells (HUVEC); actives raise or lower the signal
Outline: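 Endothelial cells from umbilical vein are dosed with test chemical and incubated 24 h. Thrombomodulin is then quantified by ELISA, with DMSO serving as negative control and activity baseline.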

[8] = read-out: Urokinase-type plasminogen activator receptor (uPAR), PLAUR (gene 5329); experiment: BSK_4H_uPAR: BioMAP Diversity Plus: 4H Assay for Urokinase-type plasminogen activator receptor (uPAR) Biomarker Activity (AID 2283030); conditions: primary human endothelial cells (HUVEC); actives raise or lower the signal
Outline: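 Cell-surface uPAR ELISA signal, measured 24 h after dosing human umbilical vein endothelial cells, was analyzed with bidirectional fitting relative to DMSO. Parallel SRB staining of total protein tracked overt cytotoxicity.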

[9] = read-out: Vascular endothelial growth factor receptor 2 (Homo sapiens) (UniProt P35968); experiment: BSK_4H_VEGFRII: BioMAP Diversity Plus: 4H Assay for Vascular endothelial growth factor receptor 2 (VEGFR2) Biomarker Activity (AID 2283031); conditions: primary human endothelial cells (HUVEC); actives raise or lower the signal
Outline: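 ELISA read-out of VEGFRII in primary human umbilical vein endothelium, taken 24 h after chemical treatment. Responses are expressed relative to DMSO, with bidirectional fitting.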

[10] = read-out: Human Leukocyte Antigen - DR isotype (HLADR), HLA-DRA (gene 3122); experiment: BSK_BE3C_HLADR: BioMAP Diversity Plus: BE3C Assay for Human Leukocyte Antigen - DR isotype (HLADR) Biomarker Activity (AID 2283032); conditions: primary human bronchial epithelial cells; actives raise or lower the signal
Outline: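 Chemicals are dosed onto BE3C bronchial epithelial cultures of human origin and left 24 h. HLA-DR is then measured by ELISA, and the endpoint is fitted in both directions using DMSO as the activity baseline.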

[11] = read-out: Vascular cell adhesion molecule 1 (VCAM1), VCAM1 (gene 7412); experiment: BSK_4H_VCAM1: BioMAP Diversity Plus: 4H Assay for Vascular cell adhesion molecule 1 (VCAM1) Biomarker Activity (AID 2283033); conditions: primary human endothelial cells (HUVEC); actives raise or lower the signal;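 also: cell-surface VCAM-1 protein measured by ELISA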
Outline: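 Chemicals are added to primary human umbilical vein endothelial cells. After 24 h, VCAM-1 levels are measured by ELISA. Values come from bidirectional fitting referenced to DMSO.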

[12] = read-out: Interferon-gamma inducible Protein 10 (IP10), CXCL10 (gene 3627); experiment: BSK_BE3C_IP10: BioMAP Diversity Plus: BE3C Assay for Interferon-gamma inducible Protein 10 (IP10) Biomarker Activity (AID 2283034); conditions: primary human bronchial epithelial cells; actives raise or lower the signal
Outline: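 IP-10 quantified by ELISA serves as the endpoint. Cells: primary human bronchial epithelium, read 24 h after compound addition. Activity is derived by bidirectional fitting with DMSO as negative control.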

[13] = read-out: Monokine induced gamma interferon (MIG), CXCL9 (gene 4283); experiment: BSK_BE3C_MIG: BioMAP Diversity Plus: BE3C Assay for Monokine induced gamma interferon (MIG) Biomarker Activity (AID 2283035); conditions: primary human bronchial epithelial cells; actives raise or lower the signal;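 also: MIG protein measured by ELISA in BE3C cultures after 24 h of dosing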
Outline: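 ELISA quantified MIG after 24 h exposure of primary bronchial epithelial cultures, analysed in both directions relative to DMSO. Cytotoxicity tracked in parallel cultures by sulforhodamine B staining.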

[14] = read-out: Transforming growth factor beta 1 (TGFb1), TGFB1 (gene 7040); experiment: BSK_BE3C_TGFb1: BioMAP Diversity Plus: BE3C Assay for Transforming growth factor beta 1 (TGFb1) Biomarker Activity (AID 2283036;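 also: TGF-b1 protein level measured by ELISA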); conditions: primary human bronchial epithelial cells; actives raise or lower the signal
Outline: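 Bronchial epithelial primary cells are treated with test chemical, then TGF-b1 is quantified by ELISA after 24 hours. Values derive from bidirectional fitting against DMSO, with cytotoxicity checked by SRB staining in parallel cultures.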

[15] = read-out: Plasminogen activator inhibitor-1 (PAI1), SERPINE1 (gene 5054); experiment: BSK_BE3C_PAI1: BioMAP Diversity Plus: BE3C Assay for Plasminogen activator inhibitor-1 (PAI1) Biomarker Activity (AID 2283037); conditions: primary human bronchial epithelial cells; actives raise or lower the signal
Outline: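 Values derive from bidirectional fitting against DMSO baseline of PAI-1 levels, measured by ELISA in human bronchial epithelial cells 24 h after compound addition.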

[16] = read-out: urokinase plasminogen activator (uPA), PLAU (gene 5328); experiment: BSK_BE3C_uPA: BioMAP Diversity Plus: BE3C Assay for urokinase plasminogen activator (uPA) Biomarker Activity (AID 2283038); conditions: primary human bronchial epithelial cells; actives raise or lower the signal;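 also: uPA protein level quantified by ELISA in cell cultures; uPA read one day after compound addition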
Outline: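 Bronchial epithelial cells (human, primary); chemical 24 h; uPA by ELISA; bidirectional fit vs DMSO. SRB (0.1%, after 10% TCA fixation, 560 nm) in parallel cultures for cytotoxicity.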

[17] = read-out: Urokinase-type plasminogen activator receptor (uPAR), PLAUR (gene 5329); experiment: BSK_BE3C_uPAR: BioMAP Diversity Plus: BE3C Assay for Urokinase-type plasminogen activator receptor (uPAR) Biomarker Activity (AID 2283039); conditions: primary human bronchial epithelial cells; actives raise or lower the signal;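 also: cells exposed to compound for one day before measurement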
Outline: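 Steps: dose human primary bronchial epithelial cells, incubate 24 h, measure uPAR by ELISA, then fit gain- or loss-of-signal response bidirectionally relative to DMSO.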

[18] = read-out: Interleukin-6 (IL6), IL6 (gene 3569); experiment: BSK_CASM3C_IL6: BioMAP Diversity Plus: CASM3C Assay for Interleukin-6 (IL6) Biomarker Activity for (AID 2283040); conditions: primary human coronary artery smooth muscle cells; actives raise or lower the signal
[19] = read-out: Tissue plasminogen activator (tPA), PLAT (gene 5327); experiment: BSK_BE3C_tPA: BioMAP Diversity Plus: BE3C Assay for Tissue plasminogen activator (tPA) Biomarker Activity (AID 2283041); conditions: primary human bronchial epithelial cells; actives raise or lower the signal;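 also: tPA level quantified by ELISA one day after compound addition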
Outline: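 Gain- or loss-of-signal in tPA, measured by ELISA, derived by bidirectional fitting against DMSO. Cells: human primary bronchial epithelial; read at 24 h after chemical dosing.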

Measured: AC50

O=C(OCCCCCOC(=O)c1ccccc1)c1ccccc1
inactive: all assays above

Clc1cc(Cl)c(Cl)cc1Cl
inactive: all assays above

Cc1cccc(Nc2cc(Cl)nc(SCC(=O)O)n2)c1C
inactive: all assays above

Nc1ccc2c(c1)C(=O)c1ccccc1C2=O
inactive: all assays above

COc1cc(C=O)ccc1O
inactive: all assays above

CCCCCCCCCCCCCCCCCC(=O)O
active: [1] 20 µM | [3] 39 µM
not listed: [8]
inactive: all other assays above

NCC1(Cc2noc(=O)[nH]2)CCCCC1
inactive: all assays above

O=C(O)CCCCC(=O)O
inactive: all assays above

CCCCc1ccc2c(n1)[C@@H](c1ccc(OC)cc1C[C@H](C)C(=O)O)[C@H](C(=O)O)[C@H]2c1ccc2c(c1)OCO2
inactive: all assays above
